Source: PubChem BioAssay (Broad Institute)
aSyn UTR act – Activators via SNCA 5'UTR binding, MLPCN | alpha-synuclein 5'UTR reporter, activators screen | activity score, % (tested at 7.5 µM), hits read low | 7.1% of 300,000 active | AID 1814, 2009; in the data active = activity score below about -60%
Hits are given with their value; . = inactive. Only a sample is shown.

SMILES	aSyn UTR act
COc1ccc(/C=C/C(=O)Nc2cc(C(F)(F)F)ccc2Cl)cc1	-62
O=C1Nc2ccccc2/C1=C/c1cnc(-c2ccccc2)[nH]1	-78
CC1Oc2ccccc2C=C1/C=N/NC(=O)c1ccccc1O (stereo not drawn)	-131
COc1ccccc1C(=O)N1CCN(c2cccc(Cl)c2)CC1	.
O=C(CSC1=NCCS1)N1CCc2ccccc21	-198
O=C(NCCc1ccccc1)c1nccc2ccccc12	-111
CCc1ccc(/C=N/N2CCN(c3ccccn3)CC2)cc1	-107.7
Cc1ccc(NC(=O)CS(=O)c2ccccc2N)c(C)c1 (stereo not drawn)	-96
COc1ccc2oc(C)c(C(=O)c3ccc(C)cc3)c2c1	-86.1
COc1cc(C(=O)N2CCN(c3cc(Cl)ccc3Cl)CC2)cc(OC)c1OC	.
O=C(NCc1cccnc1)Nc1ccc2c(c1)OCO2	-63
CCc1cc2c(=O)[nH]c(-c3ccccn3)nc2s1	.
O=[N+]([O-])c1ccccc1N/N=C/c1cccc(O)c1O	-104
O=C(Nc1cccc(OC(=O)c2ccc(Br)o2)c1)c1ccccc1	-66
COc1ccc(/C=C/C(=O)NC(=S)N2CCOCC2)cc1	-83.7
COc1ccc(/C=N/NC(=S)Nc2ccccc2[N+](=O)[O-])cc1O	-131
O=C1N/C(=N\N=C\c2cccnc2)SC1Cc1ccc(SC(F)F)cc1 (stereo not drawn)	.
CSc1nsc(SCC(=O)Nc2ccc(C(C)=O)cc2)n1	-262
CC1CCC(NC(=O)N(CCCl)N=O)CC1 (stereo not drawn)	-138
Cc1ccc(-c2nc(NCCN3CCOCC3)c3ccccc3n2)cc1	-137.6
CC1Cc2cc(/C(O)=C3/C(=O)C(=O)N(CC4CCCO4)C3c3ccco3)ccc2O1 (stereo not drawn)	-62
COCCCNC(=O)Nc1ccc(Br)cc1Cl	-72.2
CCOc1ccc(/C=C/C2=Cc3c(sc(NC(=O)CSc4n[nH]c(N)n4)c3C#N)C(C)(C)C2)cc1	-95.0
O=c1c2[nH]c3ccccc3c2nc2n1CCCS2	-75.3
CC(C)(C)OC(=O)N/N=C\c1ccc(OC(=O)c2cccs2)cc1	-91
SMILES	aSyn UTR act
Cc1ccc(NC(=O)O/N=C/c2ccc(F)cc2)cc1	-131
O=C(OCC(=O)N1CCOCC1)c1cccc(F)c1	-87
CCN(CC)C(=O)N1c2ccccc2C=Cc2ccccc21	-101
Cc1cc(C)nc(N/N=C/c2sccc2C)n1	-82
COc1cc(/C=C2/C(=N)N3N=C(CC(=O)N4CCOCC4)SC3=NC2=O)ccc1OCc1ccc(F)cc1	-101.7
O=C(O)c1ccccc1-c1csc(-c2ccccc2)n1	-118
COc1ccc(CSc2nnc(C)s2)cc1F	-127
Cc1sc(NC(=O)c2ccc(=O)n(C)n2)nc1-c1ccccc1	-95.3
Cc1occc1C(=O)Nc1sc2c(c1C(N)=O)CCCCC2	-175.6
COc1cc2nc(N3CCN(c4cc(C)ccc4C)CC3)nc(N)c2cc1OC	.
Cc1nn(CCOc2ccccc2)c(=O)n1-c1ccc(F)cc1	-65
O=C(Nc1ccccc1O)c1ccc(Cl)cc1	-255
Cc1ccc(C)c(NC(=O)c2cc3ccccn3n2)c1	-195.7
CC(C)c1ccc(NC(=O)c2ccc(Br)o2)cc1	-148
C/C(=N\NC(=S)NCc1ccccc1)c1ccccc1F	-70
COc1cc(/C=N/NC(=O)CN2CCOCC2)ccc1OCc1ccccc1	-97
c1cncc(Nc2nc(-c3cccnc3)cs2)c1	-72
O=C(CSCc1ccccc1)N=Nc1c(O)[nH]c2ccccc12	-79
COc1ccc(C2=NN(S(C)(=O)=O)C(c3cccs3)C2)cc1OC (stereo not drawn)	-115
CC(C)(C)c1ccc(C(=O)NCCN2CCOCC2)cc1	-189.7
O=C(CN1C(=O)C2C3C=CC(C3)C2C1=O)Nc1ccc2c(c1)OCCO2 (stereo not drawn)	-116
O=C(Nc1ccc(Nc2ccccc2)cc1)c1cccc(F)c1	-265
C/C(=C\C(=O)c1cccnc1)Nc1ccc(O)cc1	-77.4
COc1ccc(OC(=O)c2c(C)nn(-c3ccccc3)c2C)cc1	-103.4
COc1ccc(NC(=O)c2cnc(SC)nc2)cc1	-124
SMILES	aSyn UTR act
CCn1c(SCC(=O)N=Nc2c(O)[nH]c3ccccc23)nc2ccccc21	-79
CCCC(=O)Nc1nc2ccc(OC)cc2s1	-133
CCOC(=O)c1ccc(NCCOC)c([N+](=O)[O-])c1	-91
CCC(CC)NC(=O)/C=C/c1ccccc1Cl	-100.0
Cc1ccc(C(=O)COC(=O)c2cccc(NC(=O)c3ccc([N+](=O)[O-])cc3[N+](=O)[O-])c2)cc1	-162
Nc1ccc(C(=O)N/N=C/c2cn(Cc3ccccc3F)c3ccccc23)cc1	.
CCc1ccc2nc(N3CCN(C(=O)C(C)(C)C)CC3)sc2c1	-98
Cc1ccc(NC(=O)Nc2cccnc2)cc1Cl	-111
CNc1nnc(-c2ccc(OC)cc2)s1	-75.3
COCCNC(=O)/C(C#N)=C/c1cc(C)n(-c2ccc(C)cc2)c1C	-133
Cc1csc(NC(=O)c2ccc(N3CCCC3=O)cc2)n1	.
O=c1c(Br)c(N2CCOCC2)cnn1-c1ccccc1	-144
CCn1cc(Br)c(C(=O)Nc2sc3c(c2C(N)=O)CCCC3)n1	-102.2
CC1CCc2c(sc3ncnc(NS(=O)(=O)c4cccs4)c23)C1 (stereo not drawn)	-101
Cc1ccccc1OCC(=O)Nc1ccc2c(c1)OCO2	-139.8
O=C(CCS(=O)(=O)c1ccccc1)N1CCN(c2ccc(F)cc2)CC1	-79
CN(C)S(=O)(=O)c1ccc(C(=O)Nc2nnc(-c3ccc4c(c3)CCCC4)o2)cc1	.
C#CCOCCOCCOCCNc1nc(N2CCN(C(=O)CCCCCCCCCCNC(=O)Cn3cc(C[C@@H](C)O)nn3)CC2)nc(N2CCN(C(=O)CCCCCCCCCCNC(=O)[C@H](CCCN=C(N)N)n3cc(C[C@@H](C)CC)nn3)CC2)n1	-85
CCCC(=O)Nc1ccc(NC(=O)c2ccco2)cn1	-93
Cc1ccc(O)c(-c2cc(-c3cccc(Br)c3)n[nH]2)c1	-97
CCOC(=O)N1CCN(C(=O)c2nc3ccccc3s2)CC1	-93
CC(Oc1ccc(Cl)cc1Cl)C(=O)Nc1cccc(O)c1 (stereo not drawn)	-62
Cc1cc(C(=O)N/N=C/c2cc(Br)ccc2OC(=O)c2ccccc2Cl)n[nH]1	.
CC(/C=N/NC(=O)c1cccs1)=C\c1ccccc1	-99
Cc1cc(-c2nnc(CSc3nnc(NC(=O)c4ccc(C(C)(C)C)cc4)s3)o2)ccc1[N+](=O)[O-]	-110
SMILES	aSyn UTR act
O=C1CSc2ccc(C(=O)NCCC3=CCCCC3)cc2N1	-104
O=C1c2ccsc2SCCN1Cc1ccccc1	-65
CC1CCCN(CCS(=O)(=O)c2ccccc2)C1 (stereo not drawn)	-151
O=C(Nc1ccc(Cl)c(Cl)c1)N1CC=CCC1	-122
Cc1ccc(/C=N/NC(=O)c2ccc3ccccc3c2)s1	-131.7
O=C(Nc1nccs1)c1cc2c(s1)-c1ccccc1OC2	-218
c1ccc2[nH]c(SCc3cn4ccccc4n3)nc2c1	-61.7
O=C(CSc1ccccc1)Nc1ccc2c(c1)OCO2	-125
O=c1sc2ccccc2n1COc1ccc(Cl)cc1	-90
C=CCn1cccc(C(=O)Nc2ccc(SC)cc2)c1=O	-155
Cc1ccc(NC(=O)c2cc3cccc([N+](=O)[O-])c3[nH]2)cc1	-110
CC(=O)c1ccc(NC(=O)c2ccc3nc(C)sc3c2)cc1	-193.4
OC(CNCCc1ccccc1)COc1ccc(OCC(O)CNCCc2ccccc2)cc1 (stereo not drawn)	.
CCN(CC)Cc1c(O)ccc2cc(-c3nc4ccccc4n3C)c(=O)oc12	-73.8
O=C(Nc1nnc(-c2ccccc2F)s1)C1CCCO1 (stereo not drawn)	-181.1
Cc1ccc(/C=C/C(=O)c2c(C)nc3ccccn23)cc1	-90
CCN1C(=O)/C(=C/c2nc3ccccc3c(=O)n2-c2ccccc2)c2ccccc21	-104
Cc1ccc(-c2ccc(SCC(=O)N3CCN(c4ccccc4)CC3)nn2)cc1	-91
